# In all, about 5,500 compounds went through this assay and about 2,000 (36%) were called active. Not shown: some 18% with an inconclusive outcome. The list shows a part of the results. Values without a mark were called inactive. Rule as the data show it: active = normalized growth mostly below about 0.91 (no sharp cut-off); inconclusive = no clear call, values can overlap the other calls; inactive = mostly above about 0.92.
# Assay: chemical genetic growth profiling, strain panel (AID 1159580);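 also: tested at 20 µM; growth read once vehicle control cultures reached saturation at 30 °C; 1 = growth at the plate median or of vehicle wells; lower values mean less growth of the strain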
# Details: S. cerevisiae deletion strains, growth OD
# [1] = locus YAR019C, strain CDC15, active compounds read low
# [2] = locus YBL105C, strain PKC1, active compounds read low
# [3] = locus YBR135W, strain CKS1, active compounds read low
# [4] = locus YBR136W, strain MEC1, active compounds read low
# [5] = locus YBR160W, strain CDC28, active compounds read low
# [6] = locus YDL017W, strain CDC7, active compounds read low
# [7] = locus YDL028C, strain MPS1, active compounds read low
# [8] = locus YDL101C, strain DUN1, active compounds read low
# [9] = locus YDL108W, strain KIN28, active compounds read low
# [10] = locus YDL132W, strain cdc53, active compounds read low
# [11] = locus YDL214C, strain PRR2, active compounds read low
# [12] = locus YDR052C, strain DBF4, active compounds read low
# [13] = locus YDR054C, strain cdc34, active compounds read low
# [14] = locus YDR226W, strain ADK1, active compounds read low
# [15] = locus YDR477W, strain SNF1, active compounds read low
# [16] = locus YER123W, strain YCK3, active compounds read low
# [17] = locus YER133W, strain GLC7, active compounds read low
# [18] = locus YFL009W, strain cdc4, active compounds read low
# [19] = locus YFL029C, strain CAK1, active compounds read low
# [20] = locus YFR003C, strain YPI1, active compounds read low
# [21] = locus YFR019W, strain FAB1, active compounds read low
# [22] = locus YFR028C, strain CDC14, active compounds read low
# [23] = locus YGR040W, strain KSS1, active compounds read low
# [24] = locus YGR052W, strain FMP48, active compounds read low
# [25] = locus YGR092W, strain DBF2, active compounds read low
# [26] = locus YHR030C, strain SLT2, active compounds read low
# [27] = locus YHR079C, strain IRE1, active compounds read low
# [28] = locus YHR082C, strain KSP1, active compounds read low
# [29] = locus YHR205W, strain SCH9, active compounds read low
# [30] = locus YIL147C, strain SLN1, active compounds read low
# [31] = locus YJL095W, strain BCK1, active compounds read low
# [32] = locus YJL128C, strain PBS2, active compounds read low
# [33] = locus YJL157C, strain FAR1, active compounds read low
# [34] = locus YJR016C, strain ILV3, active compounds read low
# [35] = locus YJR066W, strain TOR1 (second series), active compounds read low
# [36] = locus YJR066W, strain TOR1, active compounds read low
# [37] = locus YKL048C, strain ELM1, active compounds read low
# [38] = locus YKL067W, strain YNK1, active compounds read low
# [39] = locus YKL101W, strain HSL1, active compounds read low
# [40] = locus YKL193C, strain SDS22, active compounds read low
# [41] = locus YKL203C, strain TOR2, active compounds read low
# [42] = locus YLR113W, strain HOG1, active compounds read low
# [43] = locus YLR133W, strain CKI1, active compounds read low
# [44] = locus YLR403W, strain SFP1, active compounds read low
# [45] = locus YML070W, strain DAK1, active compounds read low
# [46] = locus YMR001C, strain CDC5, active compounds read low
# [47] = locus YMR205C, strain PFK2 (second series), active compounds read low
# [48] = locus YMR277W, strain FCP1, active compounds read low
# [49] = locus YNL006W, strain LST8, active compounds read low
# [50] = locus YNL020C, strain ARK1, active compounds read low
# [51] = locus YNL161W, strain CBK1, active compounds read low
# [52] = locus YNL183C, strain NPR1, active compounds read low
# [53] = locus YNL207W, strain RIO2, active compounds read low
# [54] = locus YNL222W, strain SSU72, active compounds read low
# [55] = locus YNL307C, strain MCK1 (second series), active compounds read low
# [56] = locus YOL078W, strain AVO1, active compounds read low
# [57] = locus YOL136C, strain PFK27, active compounds read low
# [58] = locus YOR061W, strain CKA2, active compounds read low
# [59] = locus YOR119C, strain RIO1, active compounds read low
# [60] = locus YOR231W, strain MKK1, active compounds read low
# [61] = locus YOR329C, strain SCD5, active compounds read low
# [62] = locus YPL031C, strain PHO85, active compounds read low
# [63] = locus YPL153C, strain RAD53, active compounds read low
# [64] = locus YPL204W, strain HRR25, active compounds read low
# [65] = locus YPL209C, strain IPL1, active compounds read low
# [66] = locus YPL256C, strain CLN2, active compounds read low
# [67] = locus YPR025C, strain CCL1, active compounds read low
# [68] = locus YPR106W, strain ISR1, active compounds read low
# [69] = locus YPR111W, strain DBF20, active compounds read low
# [70] = strain NNK1, active compounds read low
# [71] = strain TSCII, active compounds read low
structure (smiles),measurement,setting,value
C/C(=N/Nc1nc(C(C)(C)C)cs1)c1ccc(Cl)c(Cl)c1,normalized growth,[1],0.986
same,normalized growth,[2],0.983
same,normalized growth,[3],0.994
same,normalized growth,[4],0.99
same,normalized growth,[5],0.987
same,normalized growth,[6],0.981
same,normalized growth,[7],0.996
same,normalized growth,[8],0.981
same,normalized growth,[9],0.994
same,normalized growth,[10],0.99
same,normalized growth,[11],0.919
same,normalized growth,[12],0.977
same,normalized growth,[13],0.978
same,normalized growth,[14],0.973
same,normalized growth,[15],0.944
same,normalized growth,[16],0.844
same,normalized growth,[17],0.943
same,normalized growth,[18],0.987
same,normalized growth,[19],0.981
same,normalized growth,[20],0.985
same,normalized growth,[21],0.91
same,normalized growth,[22],0.994
same,normalized growth,[23],0.945
same,normalized growth,[24],0.932
same,normalized growth,[25],0.923
same,normalized growth,[26],0.753 (active)
same,normalized growth,[27],0.759
same,normalized growth,[28],0.965
same,normalized growth,[29],0.953
same,normalized growth,[30],0.993
same,normalized growth,[31],0.839
same,normalized growth,[32],0.954
same,normalized growth,[33],0.889
same,normalized growth,[34],0.993
same,normalized growth,[35],0.835
same,normalized growth,[36],0.891
same,normalized growth,[37],0.97
same,normalized growth,[38],0.949
same,normalized growth,[39],0.98
same,normalized growth,[40],0.991
same,normalized growth,[41],0.969
same,normalized growth,[42],0.803 (active)
same,normalized growth,[43],0.933
same,normalized growth,[44],0.908
same,normalized growth,[45],0.916
same,normalized growth,[46],0.983
same,normalized growth,[47],0.97
same,normalized growth,[48],0.986
same,normalized growth,[49],0.986
same,normalized growth,[50],0.917
same,normalized growth,[51],0.99
same,normalized growth,[52],0.92
same,normalized growth,[53],0.976
same,normalized growth,[54],0.987
same,normalized growth,[55],0.899
same,normalized growth,[56],0.989
same,normalized growth,[57],0.871
same,normalized growth,[58],0.943
same,normalized growth,[59],1
same,normalized growth,[60],0.792
same,normalized growth,[61],0.981
same,normalized growth,[62],0.903
same,normalized growth,[63],0.932
same,normalized growth,[64],0.899
same,normalized growth,[65],0.987
same,normalized growth,[66],0.757 (active)
same,normalized growth,[67],0.992
same,normalized growth,[68],0.983
same,normalized growth,[69],0.974
same,normalized growth,[70],0.974
same,normalized growth,[71],0.989
CC(C)(C)c1csc(NC(=O)Nc2ccc(Cl)cc2)n1,normalized growth,[1],0.989
same,normalized growth,[2],0.972
same,normalized growth,[3],0.973
same,normalized growth,[4],0.976
same,normalized growth,[5],0.985
same,normalized growth,[6],0.982
same,normalized growth,[7],0.973
same,normalized growth,[8],0.974
same,normalized growth,[9],0.978
same,normalized growth,[10],0.974
same,normalized growth,[11],0.684 (active)
same,normalized growth,[12],0.983
same,normalized growth,[13],0.974
same,normalized growth,[14],0.973
same,normalized growth,[15],0.605 (active)
same,normalized growth,[16],0.466 (active)
same,normalized growth,[17],0.534 (active)
same,normalized growth,[18],0.972
same,normalized growth,[19],0.97
same,normalized growth,[20],0.981
same,normalized growth,[21],0.722 (active)
same,normalized growth,[22],0.97
same,normalized growth,[23],0.634 (active)
same,normalized growth,[24],0.304 (active)
same,normalized growth,[25],0.48 (active)
same,normalized growth,[26],0.39 (active)
same,normalized growth,[27],0.509 (active)
same,normalized growth,[28],0.466 (active)
same,normalized growth,[29],0.583
same,normalized growth,[30],0.972
same,normalized growth,[31],0.345 (active)
same,normalized growth,[32],0.905
same,normalized growth,[33],0.81
same,normalized growth,[34],0.981
same,normalized growth,[35],0.625 (active)
same,normalized growth,[36],0.452 (active)
same,normalized growth,[37],0.609 (active)
same,normalized growth,[38],0.732 (active)
same,normalized growth,[39],0.441 (active)
same,normalized growth,[40],0.981
same,normalized growth,[41],0.565 (active)
same,normalized growth,[42],0.28 (active)
same,normalized growth,[43],0.687 (active)
same,normalized growth,[44],0.601 (active)
same,normalized growth,[45],0.441 (active)
same,normalized growth,[46],0.97
same,normalized growth,[47],0.705 (active)
same,normalized growth,[48],0.974
same,normalized growth,[49],0.979
same,normalized growth,[50],0.67 (active)
same,normalized growth,[51],0.969
same,normalized growth,[52],0.281 (active)
same,normalized growth,[53],0.97
same,normalized growth,[54],0.983
same,normalized growth,[55],0.553 (active)
same,normalized growth,[56],0.982
same,normalized growth,[57],0.719
same,normalized growth,[58],0.732
same,normalized growth,[59],0.524 (active)
same,normalized growth,[60],0.5 (active)
same,normalized growth,[61],0.982
same,normalized growth,[62],0.43 (active)
same,normalized growth,[63],0.481 (active)
same,normalized growth,[64],0.529 (active)
same,normalized growth,[65],0.98
same,normalized growth,[66],0.44 (active)
same,normalized growth,[67],0.977
same,normalized growth,[68],0.97
same,normalized growth,[69],0.967
same,normalized growth,[70],0.953
same,normalized growth,[71],0.981
CC(C)(C)c1cc2nc(C(F)(F)F)cc(NNC(=O)c3ccc(Cl)cc3)n2n1,normalized growth,[1],0.978
same,normalized growth,[2],0.994
same,normalized growth,[3],0.977
same,normalized growth,[4],0.989
same,normalized growth,[5],0.978
same,normalized growth,[6],0.996
same,normalized growth,[7],0.984
same,normalized growth,[8],0.991
same,normalized growth,[9],0.981
same,normalized growth,[10],0.974
same,normalized growth,[11],1.01
same,normalized growth,[12],0.989
same,normalized growth,[13],0.978
same,normalized growth,[14],0.982
same,normalized growth,[15],1.03
same,normalized growth,[16],0.999
same,normalized growth,[17],1.03
same,normalized growth,[18],0.981
same,normalized growth,[19],0.981
same,normalized growth,[20],0.992
same,normalized growth,[21],0.966
same,normalized growth,[22],0.979
same,normalized growth,[23],1.01
same,normalized growth,[24],1.12
same,normalized growth,[25],0.952
same,normalized growth,[26],1.04
same,normalized growth,[27],0.989
same,normalized growth,[28],1.06
same,normalized growth,[29],0.99
same,normalized growth,[30],0.983
same,normalized growth,[31],0.991
same,normalized growth,[32],0.961
same,normalized growth,[33],1.02
same,normalized growth,[34],0.977
same,normalized growth,[35],0.991
same,normalized growth,[36],1.05
same,normalized growth,[37],0.986
same,normalized growth,[38],1
same,normalized growth,[39],1.01
same,normalized growth,[40],0.977
same,normalized growth,[41],1.07
same,normalized growth,[42],0.983
same,normalized growth,[43],0.995
same,normalized growth,[44],0.991
same,normalized growth,[45],1
same,normalized growth,[46],0.994
same,normalized growth,[47],1
same,normalized growth,[48],0.973
same,normalized growth,[49],0.988
same,normalized growth,[50],1.01
same,normalized growth,[51],0.991
same,normalized growth,[52],0.988
same,normalized growth,[53],0.981
same,normalized growth,[54],0.975
same,normalized growth,[55],1
same,normalized growth,[56],0.98
same,normalized growth,[57],1.01
same,normalized growth,[58],0.995
same,normalized growth,[59],1.11
same,normalized growth,[60],0.988
same,normalized growth,[61],0.997
same,normalized growth,[62],1.03
same,normalized growth,[63],1.03
same,normalized growth,[64],1.05
same,normalized growth,[65],0.988
same,normalized growth,[66],0.994
same,normalized growth,[67],0.988
same,normalized growth,[68],0.988
same,normalized growth,[69],0.976
same,normalized growth,[70],0.983
same,normalized growth,[71],0.984
